The values that follow come from PubChem BioAssay (NCI).

Assay [1] in a line: NCI Yeast Anticancer Drug Screen. Data for the rad50 strain (AID 155).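 Note: 0% = growth of vehicle-only cultures of the same strain.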 As to conditions: S. cerevisiae rad50 strain growth inhibition; at 50.0 µM; active compounds read high. In short, it runs like this: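 Cells are treated with compound, grown, and their growth is then scored against vehicle-only cultures of the same repair-deficient yeast strain.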
Assay [2] can be described thus: NCI Yeast Anticancer Drug Screen. Data for the mec2-1 strain (AID 157). As to conditions: S. cerevisiae mec2-1 strain, at 50.0 µM, active compounds read high. In outline: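 Each compound was tested on mec2-1 yeast, a strain altered in DNA damage repair or cell cycle control. Growth inhibition is reported relative to vehicle.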
The nature of assay [3]: NCI Yeast Anticancer Drug Screen. Data for the sgs1 mgt1 strain (AID 161).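 Note: 0% = growth of cultures given vehicle only.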 The conditions noted are these: S. cerevisiae sgs1 mgt1 strain, at 50.0 µM, active compounds read high. In short, it runs like this:
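Inhibition of yeast growth, normalised to vehicle-treated controls, is reported for a strain bearing genetic alterations in DNA damage repair.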

Assay [4] in a line: NCI Yeast Anticancer Drug Screen. Data for the cln2 rad14 strain (AID 165).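 Note: 0% = growth equal to vehicle treated cultures.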 As to conditions: S. cerevisiae cln2 rad14 strain, at 50.0 µM, active compounds read high. In short, it runs like this:
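Test compounds were added to cln2 rad14 yeast cultures; inhibition of growth was then determined by comparison with vehicle treatment.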

A short description of assay [5]: NCI Yeast Anticancer Drug Screen. Data for the bub3 strain (AID 167). The conditions noted are these: S. cerevisiae bub3 mutant strain, at 50.0 µM, active compounds read high. In short, it runs like this:
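Part of a panel of yeast mutants defective in DNA damage repair or cell cycle regulation. Each strain is grown with compound, and inhibition is calculated relative to solvent-treated cultures.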

Assay [6] in a line: NCI Yeast Anticancer Drug Screen. Data for the mlh1 rad18 strain (AID 175). As to conditions: S. cerevisiae mlh1 rad18 strain growth inhibition; at 50.0 µM; active compounds read high. In short, it runs like this:
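Inhibition values reflect reduced growth of mutant yeast versus vehicle-treated controls following compound exposure; the mutations affect DNA damage repair.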

This is part of a sample that, as a whole, favours compounds with a hit. Of some 79,000 tested, about 15% had one in any assay. A number with no mark means an inactive call. Active and inactive are the calls of the source. Cut-off read from the data, not from the text of the source: active = growth inhibition above about 70%; inactive = the rest.

For the compound `O=S1(=O)CC(c2ccccc2)(c2ccccc2)Nc2ccccc21`, the growth inhibition in assay [1] is -6.55%; in assay [2], -14.8%; in assay [3], 0.45%; in assay [4], -5.65%; in assay [5], -11.3%; in assay [6], -18.1%.

Regarding `CCOC(=O)/C(=C/c1ccc(C#N)cc1)N(CC)CC`, the growth inhibition in assay [1] was -3.95%; in assay [2], -13.1%; in assay [3] it was -9%; in assay [4], 24.4%; in assay [5] it was -3.9%; in assay [6], -9.25%.

For the compound `CS(=O)(=O)C(C#N)S(C)(=O)=O`, the growth inhibition in assay [1] is -1.85%; in assay [2], -1.05%; in assay [3], -6.05%; in assay [4] it was -19.2%; in assay [5], 40.9%; in assay [6] it was -10.1%.

Turning to `C=C(C)COB(OCC(=C)C)OCC(=C)C`, the growth inhibition is -6.3% in assay [1]; -25.4% in assay [2]; -2.25% in assay [3]; 1.95% in assay [4]; -10.8% in assay [5]; -16.2% in assay [6].

With `O=C1/C(=C/c2ccc(O)c(CN3CCCCC3)c2)CCC/C1=C\c1ccc(O)c(CN2CCCCC2)c1`, the growth inhibition in assay [1] is -0.8%; in assay [2] it was 23.9%; in assay [3], 1.75%; in assay [4], -8%; in assay [5] it was -1.9%; in assay [6] it was 19.4%.

As for `c1ccc(Cc2c[nH]c3ccccc23)cc1`, the growth inhibition in assay [1] was 9.45%; in assay [2], -0.05%; in assay [3], 9.4%; in assay [4] it was -9.6%; in assay [5] it was -1.85%; in assay [6], 14.9%.

Turning to `COc1ccc2[nH]cc(C=O)c2c1`, the growth inhibition is 13.3% in assay [1]; -2.95% in assay [2]; -1.65% in assay [3]; 7.25% in assay [4]; -2.1% in assay [5]; 3.5% in assay [6].

Turning to `O=[N+]([O-])c1ccccc1C=Nc1ccccc1O`, the growth inhibition was 56.4% in assay [1]; 44.5% in assay [2]; 52.8% in assay [3]; 24.9% in assay [4]; 75% (active) in assay [5]; 66% in assay [6].

As to `CCOP(=O)(OCC)C(C(=O)OC)C(=O)C(=O)Nc1c(C)cc(Br)cc1C` (stereo not given), the growth inhibition is -42.1% in assay [1]; -17.2% in assay [2]; -23.9% in assay [3]; -1.8% in assay [4]; -3.85% in assay [5]; -17.6% in assay [6].

As to `Cc1ccc(NC(=O)CCC(=O)O)cc1Cl`, the growth inhibition in assay [1] is -19.9%; in assay [2], -15.9%; in assay [3] it was -4.25%; in assay [4], -27.2%; in assay [5] it was -10.9%; in assay [6] it was -16.2%.

On to `CCOC(=O)c1cnc(SCc2ccccc2)[nH]c1=O`, for which the growth inhibition in assay [1] was -6.1%; in assay [2], -9.8%; in assay [3] it was -17.7%; in assay [4], -3.7%; in assay [5] it was -16.6%; in assay [6] it was -13.3%.

In the case of `O=C(CC1C(=O)Nc2ccccc2S1(=O)=O)Nc1cc(Cl)ccc1Cl` (stereo not given), the growth inhibition is 0.15% in assay [1]; -30.8% in assay [2]; 7.25% in assay [3]; 15.1% in assay [4]; 4.5% in assay [5]; -12.3% in assay [6].

With `CCOC(=O)c1c(Br)c(-c2ccc([N+](=O)[O-])cc2)c(Br)n1C`, the growth inhibition in assay [1] was 11.4%; in assay [2], -7.4%; in assay [3], -0.15%; in assay [4], -0.15%; in assay [5], -2.1%; in assay [6] it was -5.2%.

Regarding `CC1=NC=C(O)c2ccccc2O1`, the growth inhibition is 24.4% in assay [1]; 12.4% in assay [2]; 26.8% in assay [3]; 15.6% in assay [4]; 14.9% in assay [5]; 21.4% in assay [6].

`S=C(Nc1ccccc1)Nc1ccc(NC(=S)Nc2ccccc2)cc1`: the growth inhibition in assay [1] is 8.25%; in assay [2], -0.25%; in assay [3] it was -3.6%; in assay [4] it was -4.95%; in assay [5], -8.45%; in assay [6], -52.2%.

On to `C#CC(C)(C)Oc1cc(O)c2c(=O)c3ccccc3n(C)c2c1`, for which the growth inhibition in assay [1] is -7.9%; in assay [2], -0.35%; in assay [3] it was 12.2%; in assay [4], 5.3%; in assay [5], 0.2%; in assay [6], 0%.

Consider `CN(C(=O)C12C3C4C1C1C2C3C41C#N)C(C)(C)C` (stereo not given), for which the growth inhibition in assay [1] is 20.6%; in assay [2] it was 6.15%; in assay [3], 2.5%; in assay [4] it was 11.2%; in assay [5], 20.5%; in assay [6] it was 19.6%.

For the compound `COc1cc2c(OC)cc1CSCc1sc(C)c(c1Br)CSC2`, the growth inhibition was 19.1% in assay [1]; 21.5% in assay [2]; 4.7% in assay [3]; -26.6% in assay [4]; 12.7% in assay [5]; 14.8% in assay [6].

In the case of `CCC1=C[C@H]2CN(CCc3c([nH]c4ccccc34)[C@@](C(=O)OC)(c3cc4c(cc3OC)N(C)[C@H]3[C@@](O)(C(=O)NC)[C@H](OC(C)=O)[C@]5(CC)C=CCN6CC[C@]43[C@@H]65)C2)C1`, the growth inhibition was 2.65% in assay [1]; -1.75% in assay [2]; 12.8% in assay [3]; -2.05% in assay [4]; 16.4% in assay [5]; -12.4% in assay [6].

In the case of `Nc1ccc(OCCCc2c(N)nc(N)nc2N)c(Cl)c1`, the growth inhibition in assay [1] was 98% (active); in assay [2], 99.1% (active); in assay [3], 99.3% (active); in assay [4], 98.2% (active); in assay [5] it was 98.3% (active); in assay [6], 98.5% (active).
